From PubChem BioAssay (NCATS) come the findings set out here.

The other results are listed elsewhere or left out. Results filed as inconclusive are left out. The source made the active and inactive calls. Calls follow the shape of the dose curve; as a rule, active = well fitted inhibition curve with a large enough effect; inconclusive = small, poorly fitted or top-dose-only effect, or another doubt; inactive = no such curve, though single readings can be large or run the other way.
Potency is read from the fitted curve at half-maximal effect.

Sequence of DNA polymerase eta (Homo sapiens) (Q9Y253 whole entry, looked up): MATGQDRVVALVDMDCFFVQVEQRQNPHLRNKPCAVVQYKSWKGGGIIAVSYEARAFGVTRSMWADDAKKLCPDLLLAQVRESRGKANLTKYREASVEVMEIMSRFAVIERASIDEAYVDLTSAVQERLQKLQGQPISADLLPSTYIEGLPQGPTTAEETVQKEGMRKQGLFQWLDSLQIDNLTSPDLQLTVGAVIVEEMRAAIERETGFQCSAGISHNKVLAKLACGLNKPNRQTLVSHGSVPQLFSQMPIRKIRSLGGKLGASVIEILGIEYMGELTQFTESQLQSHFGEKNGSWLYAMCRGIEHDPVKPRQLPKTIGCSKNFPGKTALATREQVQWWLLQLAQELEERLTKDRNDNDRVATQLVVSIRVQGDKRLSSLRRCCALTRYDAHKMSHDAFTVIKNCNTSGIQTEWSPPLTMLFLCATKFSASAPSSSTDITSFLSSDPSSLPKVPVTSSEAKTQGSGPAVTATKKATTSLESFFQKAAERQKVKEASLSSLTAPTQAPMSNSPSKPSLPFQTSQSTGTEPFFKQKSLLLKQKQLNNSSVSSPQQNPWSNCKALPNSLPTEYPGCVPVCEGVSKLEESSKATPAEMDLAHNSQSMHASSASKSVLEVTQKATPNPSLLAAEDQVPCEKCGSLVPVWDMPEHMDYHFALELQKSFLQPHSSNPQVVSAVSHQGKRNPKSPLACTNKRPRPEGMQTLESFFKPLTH

The experiment deals with DNA polymerase eta (Homo sapiens) (UniProt Q9Y253). Kind of experiment: qHTS for Inhibitors of Polymerase Eta: Confirmatory Assay for Cherry-picked Compounds (AID 720502). The conditions noted are these: Pol eta primer extension, TAMRA/BHQ fluorescence, 10 min. The text has this:
The Y-family of DNA polymerases, such as the Polymerase Eta (Pol eta), are specifically involved in DNA repair. Pol eta copies undamaged DNA with a lower fidelity than other DNA-directed polymerases. However, it accurately replicates UV-damaged DNA. When thymine dimers are present, this polymerase inserts the complementary nucleotides in the newly synthesized DNA, thereby bypassing the lesion and suppressing the mutagenic effect of UV-induced DNA damage. […] Thus, while Pol eta's (and most likely iota's) normal function is to protect humans against the deleterious consequences of DNA damage, under certain conditions they can have deleterious effects on human health. As a consequence, small molecule inhibitors of Pol eta (identified from a high throughput replication assay) have potential therapeutic applications. A 1536-well format, fluorescence based, high-throughput screen (AID 588591) is developed in collaboration with the National Institute of Child Health & Human Development (NICHD) to screen for inhibitors of the Pol eta enzyme. This screen is used to validate the activity of the selected compounds from the primary assay against the human Pol eta. Inhibition is the desired outcome for this assay. NIH Chemical Genomics Center [NCGC] NIH Molecular Libraries Probe Centers Network [MLPCN] MLPCN Grant: MH090825 Assay Submitter (PI): Roger Woodgate, NICHD
Three microliters of reagents (buffer in column 3 and 4 as negative control while 10 nM Pol eta in columns 1, 2, and 5-48) were dispensed into a 1536-well black solid-bottom plate. Compounds (23 nL) were transferred via Kalypsys pin tool equipped with 1536-pin array. The plates were then incubated for 15 min at room temperature, and 1 uL of substrate was added to start the reaction for a final concentration of 50 nM. The substrate was made by the annealing of unlabeled oligodeoxynucleotide primer (59-[…]-39) and TAMRA-labeled reporter strand (59-[…]-6-TAMRA-39) to oligodeoxynucleotide template labeled with BHQ-2 (59-BHQ-2-[…]-39) described in detail at the Yamanaka et.al. (PLOS, 2012) reference paper. The assay plates were initially read after 0 min and again after 10 min of kinetic reaction using the PerkinElmer Viewlux reader equipped with 525 nm excitation and 598 nm emission filters.
On the technique in general: qHTS replaces the single test concentration by a dilution series.
`O=C(Nc1nc(-c2ccco2)c(-c2ccco2)s1)c1ccco1`: the Potency is 26.9 µM (active).

With `Cc1ccc(N=C2NC(=O)/C(=C/C=C/c3ccco3)S2)cc1C`, the Potency is 53.6 µM (active).

For the compound `COC(=O)c1ccc(COc2ccc(/C=C/C(=O)c3ccc(OC)c(CSCC(=O)O)c3)cc2OC)cc1`, the Potency is 60.1 µM (active). Take `O=c1ccc2c(-c3ccccc3S(=O)(=O)O)c3ccc(O)c(O)c3oc-2c1O`: the Potency was 1.07 µM (active). As to `Cc1cc(C(=O)N/N=C/c2ccc(O)c([N+](=O)[O-])c2)c(C)n1-c1ccc(F)cc1`, the Potency is 75.7 µM (active).

On to `NC1=CC(=O)C(=O)c2cccnc21`, for which the Potency was 26.9 µM (active).

In the case of `CCC(C)Cn1c(O)cc2nn(-c3nc4ccccc4s3)c(=O)c-2c1C` (configuration not stated), the Potency was 75.7 µM (active). For `CCOc1ccc(NC(=O)c2ccc(NC(=O)COC(=O)c3ccc(NC(=O)CC#N)cc3)cc2)cc1` the value was 75.7 µM (active); for `O=C(O)c1ccc2c(c1)C(=O)N(c1ccc(/C=C/C(=O)c3ccccc3)cc1)C2=O`, 33.8 µM (active). As for `N#Cc1c(N2CCCCC2)nc(N)c2c(N)nc(SCC(=O)O)cc12`, the Potency is 19 µM (active). Regarding `COc1cccc(/C=N/Nc2ccc(S(=O)(=O)Nc3ccccc3C(=O)O)cc2[N+](=O)[O-])c1O`, the Potency is 67.5 µM (active). `Nc1ccc2nc3c(=O)[nH]c(=S)[nH]c3nc2c1`: the Potency was 19 µM (active).
